Results on 104 compounds are retold here after PubChem BioAssay AID463165 (Johns Hopkins Ion Channel Center, 2010).

Each structure is given as a SMILES string. In all, about 310,000 compounds went through this assay and about 1,400 (0.45%) were called active.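 The calls were made as follows: active = B-score, a plate-corrected calcium signal, over three deviations above library mean, with baseline fluorescence within five deviations of library mean; inactive = the rest.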 This excerpt belongs to a sample that is enriched for actives.

This experiment deals with Regulator of G-protein signaling 4 (Homo sapiens) (UniProt P49798). Nature of the experiment: RGS4 inhibitors, primary screen, cell-based, HEK293 M3R inducible RGS4, calcium flux (AID 463165).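 Also: RGS4 expression induced by doxycycline in cells with stable M3 receptor.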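 As to B-score: B-score is computed from the integrated fluorescence ratio over baseline after carbachol; higher B-score means a larger calcium signal and so more RGS4 inhibition.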 Conditions: Fluo-4 calcium flux, at 10 µM, triggered by carbachol at its EC20; hits give high values. For orientation: A change in cytosolic calcium serves as a functional read-out for many receptors and channels.
Regulator of G-protein signaling 4 (Homo sapiens), sequence (P49798 whole entry, looked up): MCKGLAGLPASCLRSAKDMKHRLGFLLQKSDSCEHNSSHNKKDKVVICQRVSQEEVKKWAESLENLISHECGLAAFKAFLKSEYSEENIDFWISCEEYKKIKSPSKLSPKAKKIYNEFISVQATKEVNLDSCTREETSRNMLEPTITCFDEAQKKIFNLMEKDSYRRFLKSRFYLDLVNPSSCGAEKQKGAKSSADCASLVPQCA
In the case of `CCCc1nn(C)c2c(=O)[nH]c(-c3cc(S(N)(=O)=O)ccc3OCC)nc12`, the B-score entry was “inactive”. With `CN(C)c1ccc(CNC2C3CC4CC(C3)CC2C4)cc1` (centres undefined) the entry was “inactive”; with `CCc1ccc2oc(-c3ccc(N)cc3)nc2c1`, 10.6 (active). `Cc1csc(NC(=O)C2=COCCO2)n1`: the B-score entry is “inactive”. For `O=C(CCN1CCc2ccccc2C(O)(c2ccccc2)C1)c1ccc2c(c1)OCCO2` (centres undefined) the value was 8.45 (active); for `N#Cc1ccc(/C=C2\CCn3c2nc2cc(C(=O)O)ccc2c3=O)cc1`, “inactive”. Regarding `Cc1ccc(Nc2nc(N3CCOCC3)nc(N3CCOCC3)n2)cc1Cl`, the B-score entry was “inactive”. With `O=C(/C=C/c1ccc(N2CCOCC2)cc1)c1ccccc1` the entry was “inactive”; with `CCOC(=O)C1=NN(c2ccc(Cl)cc2)/C(=C/C2=NCCc3cc(OC)c(OC)cc32)S1`, 4.81 (active). With `O=C(CSC1=NS(=O)(=O)c2cc(F)ccc2N1)Nc1ccccc1F` the entry was “inactive”. For `CN(C)c1ccc(/C=C/C(=O)c2ccc(O)cc2)cc1[N+](=O)[O-]` the value was “inactive”.

On to `COc1ccccc1N1CCN(S(=O)(=O)CCNC(=O)c2ccc(OC(C)C)cc2)CC1`, for which the B-score entry was “inactive”. For `O=C1NN(c2ccccc2)C(=O)/C1=C/c1ccc(-c2cccc(C(=O)O)c2)o1` the value was “inactive”; for `COCCNC(=O)C(OC(=O)c1cccs1)c1ccc(F)cc1` (centres undefined), “inactive”; for `COc1ccc(S(=O)(=O)NCCc2cc3ccc(C)c(C)c3[nH]c2=O)cc1`, “inactive”.

On to `Cc1ccc(Sc2cc(N3CCOCC3)nc(-c3ccccc3)n2)cc1`, for which the B-score is 8.43 (active). For `COc1cc(/C=C2/C(=O)ON=C2C)ccc1OCc1ccccc1F`, the B-score entry is “inactive”. With `CCC(c1nnnn1Cc1ccco1)N(CCc1ccccc1)Cc1cc2cccc(C)c2[nH]c1=O` (centres undefined) the entry was “inactive”; with `COC(=O)N/N=C/c1cn(CCCOc2ccc(C)cc2)c2ccccc12`, “inactive”; with `Cc1ccc(NC(=O)N2CCC(c3nc4c(nnn4Cc4c(F)cccc4Cl)c(=O)[nH]3)CC2)cc1`, “inactive”. For the compound `O=C(Nc1cccnc1)c1ccc(Cl)c([N+](=O)[O-])c1`, the B-score result is “inactive”.

With `O=C1N/C(=N\N=C\c2ccco2)SC1Cc1ccc(F)cc1` (centres undefined), the B-score result was “inactive”.

Regarding `O=c1c(-c2cccc(Cl)c2)c[nH]n1-c1ccccc1`, the B-score entry is “inactive”. As for `Nc1c(-c2ccc(F)cc2)cnn1C1CCS(=O)(=O)C1` (centres undefined), the B-score result was “inactive”. For `CC1(C)Cc2c(C#N)c(SCc3nc4ccccc4[nH]3)nc(N3CCOCC3)c2CO1` the value was “inactive”; for `CNc1nc(Nc2ccc(C)c(Cl)c2)nc(N)c1[N+](=O)[O-]`, 12.7 (active). As for `CCC(c1nnnn1Cc1ccccc1)N(Cc1cc2cc(OC)ccc2[nH]c1=O)CC1CCCO1` (centres undefined), the B-score entry is “inactive”. As for `CCc1nnc(NS(=O)(=O)c2ccc(N=Cc3c(C)[nH]n(-c4ccc(C)cc4)c3=O)cc2)s1`, the B-score is 5.86 (active). With `Cc1cc2c(c(=O)n1C)C(C(C)C)C(C#N)=C(N)O2` (centres undefined) the entry was “inactive”; with `COc1cc(/C=C2\SC(=O)NC2=O)ccc1OCc1ccc(Cl)nc1`, “inactive”. For `CONc1nc2nonc2nc1NOC` the value was “inactive”. For `CN=C(NC#N)NCCSCc1nc[nH]c1C` the value was “inactive”. Turning to `Cc1nc(-c2ccccc2)sc1C(=O)/C=C/N(C)C`, the B-score result is “inactive”. With `CCCCOc1ccc(C(=O)N/C(=C/C=C/c2ccccc2)C(=O)N2CCOCC2)cc1` the entry was “inactive”; with `O=C(O)C1C2CC2CN1C(=O)c1ccc(Cl)cc1Cl` (centres undefined), “inactive”; with `Cc1ccc(-c2csc(NC(=O)C3=COCCO3)n2)cc1C`, 9.56 (active). In the case of `COc1ccc(CC(NC(C)=O)C(=O)NC2CCN(C(=O)Nc3ccc(C#N)cc3)CC2)cc1OC` (centres undefined), the B-score result is “inactive”. With `Oc1ccc(/C=N/Nc2ccc(C(F)(F)F)cn2)cc1O` the figure was 9.02 (active); with `COc1cc(/C=N/O)cc(Br)c1OCc1cccc(Cl)c1`, “inactive”.

Turning to `O=C(O)c1ccc2c(=O)n3c(nc2c1)/C(=C/c1ccc(OC(F)F)cc1OC(F)F)CC3`, the B-score entry was “inactive”. For `O=C(CSCc1ccccc1)Nc1ccccc1` the value was “inactive”; for `C1=C(N2CCOCC2)/C(=C/c2nc3ccccc3[nH]2)CC1`, 5.95 (active); for `CC(=O)Nc1ccc(-c2csc(NC=C3C(=O)OC(C)(C)OC3=O)n2)cc1`, “inactive”. With `CCCN(CCC)S(=O)(=O)c1ccc(C(=O)N2CC3CCC(CC3)C2)cc1` the entry was “inactive”; with `Cc1ccc(N(C(=O)c2ccc(S(=O)(=O)N(C)C)cc2)C2C=CS(=O)(=O)C2)cc1` (centres undefined), “inactive”; with `COc1cc2c(cc1OC)C(Nc1ccc(S(N)(=O)=O)cc1)=NC(C)(C)C2`, “inactive”. For `C/C(=N\NC(=O)CSc1nc2ccccc2c(=O)n1-c1ccccc1C)c1cccs1`, the B-score result is “inactive”. With `Cc1ccsc1/C=N/n1c(=S)[nH]nc(C)c1=O`, the B-score was 5.78 (active). For `COc1cccc(N2CC(C(=O)NCc3n[nH]c(=O)c4ccccc34)CC2=O)c1` (centres undefined) the value was “inactive”; for `Nc1ccccc1/C=N\N=C/c1ccccc1N`, “inactive”; for `CCOC(=O)C1=C(CN2CCc3ccccc32)NC(=O)NC1c1ccc(Cl)cc1` (centres undefined), “inactive”. On to `CCOc1ccc(NC(=O)C/C(C)=N/NC(=O)Cc2cccs2)cc1`, for which the B-score is 7.41 (active). For `COc1cc2c(cc1OC)C(C(C)C)=NC(C)(C)C2` the value was “inactive”. For `O=C(CN1C(=O)COc2ccc(Cl)cc21)N1CCOCC1`, the B-score result is “inactive”. With `CS/C(=C\[N+](=O)[O-])Nc1ccc(C)cc1` the entry was “inactive”; with `CCC1(C(=O)c2ccccc2)C(c2cccc([N+](=O)[O-])c2)C1(C(=O)OC)C(=O)OC` (centres undefined), “inactive”; with `O=C1c2ccccc2NC(c2ccc(-c3cccc(Cl)c3)o2)N1O` (centres undefined), 8.05 (active). As for `O=C(OCc1cc(Cl)ccc1OC(F)F)c1cccnc1`, the B-score entry was “inactive”. With `COc1cc(/C=C2/C(=O)ON=C2C)ccc1OCc1cccc(F)c1` the entry was “inactive”. With `CCn1c(O)c2ccc(C(=O)N=NC(=O)c3cccnc3)cc2c1O`, the B-score result was “inactive”. As for `Cc1ccc(CSCC2Nc3ccc(C(=O)N4CCN(c5ccc(F)cc5)CC4)cc3NC2=O)cc1` (centres undefined), the B-score entry is “inactive”. With `Cc1cccc(OCCCC(=O)Nc2ccc(S(=O)(=O)N3CCCC3)cc2)c1` the entry was “inactive”. With `CC(=O)NCC(O)c1ccc([N+](=O)[O-])cc1` (centres undefined) the entry was “inactive”; with `O=C(/C=C/Sc1ncn[nH]1)c1ccc(Cl)cc1`, 12 (active). For `COC(=O)c1ccc(Nc2ncnc3sccc23)cc1`, the B-score entry was “inactive”. For `Cc1ccc(C)c2c1cc(C)c1nnc(SCC(=O)Nc3cccc(C(=O)O)c3)n12` the value was “inactive”; for `Cc1ccc(/C=C2\CCn3c2nc2cc(C(=O)O)ccc2c3=O)c(C)c1`, 6.23 (active); for `O=C(Nc1cccc(Cl)c1)OCc1ccccn1`, “inactive”. Take `NS(=O)(=O)c1ccc(CCNC(=O)c2ccc([N+](=O)[O-])cc2[N+](=O)[O-])cc1`: the B-score entry is “inactive”. As for `CC(C)c1cc(C(=O)N/N=C/C(Br)=C/c2ccccc2)n[nH]1`, the B-score result was “inactive”. For `O=C(O)CCC(=O)N(Cc1ccccc1)Cc1ccccc1` the value was “inactive”. With `CCOc1ccc(/C=N/NC(=O)C(C)Sc2ccccn2)cc1OCC` (centres undefined), the B-score result is “inactive”.

`CN(C(=O)c1cccc([N+](=O)[O-])c1)c1ccccc1C(=O)NCc1ccccc1`: the B-score entry was “inactive”. With `Nc1ccccc1SC(C[N+](=O)[O-])c1ccccc1` (centres undefined) the figure was 7 (active).

As to `O=C(c1n[nH]c2c1CCC2)N1CCCC(Nc2cccc(F)c2)C1` (centres undefined), the B-score entry is “inactive”. `CCOc1ccc(OCC)c(NC(=O)CCS(=O)(=O)c2ccc(C)cc2)c1`: the B-score result is “inactive”. For `COc1ccc(-c2nc3c(s2)CCc2onc(-c4ccc(Br)cc4)c2-3)cc1`, the B-score result was “inactive”.

With `CCOC(=O)c1ccccc1NC(=O)COC(=O)CCC(=O)N1CCOCC1`, the B-score result was “inactive”. With `NC(=O)C1CCCN(CC(=O)N2CCN(c3ccccc3)CC2)C1` (centres undefined) the entry was “inactive”; with `O=C(N/N=C/c1cc(Cl)cc([N+](=O)[O-])c1O)C(O)(c1ccccc1)c1ccccc1`, “inactive”; with `C=C(C)C(=O)O[C@H]1C/C(C)=C\C(=O)/C=C(\C)[C@H](O)[C@@H]2OC(=O)C(=C)[C@@H]21`, 5.6 (active).

Consider `COc1ccc(N2CCN(C(c3cc4ccc(C)cc4[nH]c3=O)c3nnnn3C3CCCC3)CC2)cc1` (centres undefined), for which the B-score result is “inactive”. For `O=C(/C=C/c1cccc([N+](=O)[O-])c1)N1CCN(Cc2ccccc2)CC1` the value was “inactive”; for `CCOc1ccc(/C=N/NC(=O)CSc2ccccn2)cc1O`, 4.74 (active). Consider `Cc1ccccc1CN1CCC(C(=O)Nc2ccc(Oc3cccnc3)cc2)CC1`, for which the B-score entry was “inactive”.

With `O=C(NC(=S)Nc1ccc(S(=O)(=O)N2CCOCC2)cc1)c1ccccc1[N+](=O)[O-]`, the B-score entry was “inactive”. With `Cc1ccc(/C=N/NC(=O)CSc2ccccn2)o1` the entry was “inactive”; with `C=CCNC(=O)CCCC(=O)NCC=C`, “inactive”; with `CCOc1ccc(NC(=S)NC(=O)/C=C/c2ccc(OC)cc2)c([N+](=O)[O-])c1`, “inactive”. For `COc1ccc(OCc2cn3c(C)cc(C)nc3n2)cc1` the value was “inactive”; for `O=C1NCC(=O)N(Cc2ccccc2)/C1=C/c1ccccc1`, “inactive”. With `COc1ccc(N2CCN(C(=O)COC(=O)c3cccc(S(=O)(=O)Nc4ccccc4OC)c3)CC2)cc1` the entry was “inactive”.

As for `CC(C)=CCCC1(C)C=Cc2c(ccc3c2[nH]c2cc(O)c(C)cc23)O1` (centres undefined), the B-score result is “inactive”.

Regarding `COc1ccc(C2C(C#N)=C(/N=C/N3CCOCC3)OC3=C2C(=O)CC(C)(C)C3)cc1OC` (centres undefined), the B-score result was “inactive”. Consider `S=c1[nH]nc(-c2cccs2)n1/N=C/c1cccs1`, for which the B-score entry was “inactive”. In the case of `S=c1[nH]nc(-c2cc(-c3ccccc3)n[nH]2)n1/N=C/c1c2ccccc2cc2ccccc12`, the B-score entry is “inactive”.

With `CCOC(=O)C1CCN(C(c2cc3cc(C)cc(C)c3[nH]c2=O)c2nnnn2C2CCCCC2)CC1` (centres undefined), the B-score is 6.12 (active).

Regarding `COc1cc(NC(=O)CSC(=S)N2CCCC2)c(OC)cc1Cl`, the B-score result was “inactive”.

As for `COc1cccc(Nc2nc(N)c([N+](=O)[O-])c(NCc3ccco3)n2)c1`, the B-score entry is “inactive”. Regarding `Cc1c(NC(=O)c2cc(-c3ccc(Br)cc3)on2)c(=O)n(-c2ccccc2)n1C`, the B-score result was “inactive”. For `Oc1ccc(-c2[nH]ncc2-c2nc3ccccc3s2)c(O)c1` the value was 5.08 (active). For `COCCc1nn2c(=O)cc(COC(=O)c3cc(OC)c(OC)c(OC)c3)nc2s1` the value was “inactive”.

On to `O=C(CNC(=O)[C@@H]1Cc2ccccc2CN1)NC1CCCCC1`, for which the B-score result was “inactive”. For `O=C(Nc1ccc(F)cc1)N1CCCC(c2nc3c(nnn3Cc3ccccc3Cl)c(=O)[nH]2)C1` (centres undefined) the value was “inactive”.
